Bioassay records (PubChem)
Only some compounds are listed: those with a hit (about 2.9% of all), similar ones and a draw of the others.
esBAF inh: Bmi1 luciferase reporter increase in mESCs, primary screen, esBAF inhibitor project, mouse ES cells, Bmi1 luciferase knock-in, single point; 24 h; 100% = twice the neutral-well signal; reporter increase, % at 12.5 µM; hit rate 2% among 350,000; in the data active = activation above about 40%; inconclusive = no clear call, values can overlap the other calls;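 note: a rise in the Bmi1 reporter signal indicates esBAF inhibition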
Wnt bcat act: Wnt/beta-catenin pathway activators, primary screen, cell-based, plate reader, single point; Wnt/beta-catenin reporter cell assay, activator; activation, % at 9.35 µM; AID 743398, 2014; hit rate 1.2% among 300,000; in the data active = activation above about 30%, passing the limit was not always enough; inconclusive = no clear call, values can overlap the other calls
PvdQ acylase: P. aeruginosa PvdQ acylase inhibitors, primary screen, biochemical, fluorescence, plate reader and imaging, single point; PvdQ acylase [Pseudomonas aeruginosa LESB58]; purified PvdQ acylase; inhibition, % at 10 µM; hit rate 0.063% among 340,000; in the data active = inhibition above about 30%, passing the limit was not always enough; inconclusive = no clear call, values can overlap the other calls
Glyco luc inh: increase of ERlucT glycosylation luciferase signal, primary screen, N-linked glycosylation inhibitor project, D54 ERlucT cells, luminescence, set 2; D54 ERlucT glycosylation luciferase reporter, 24 h; percent of 100 nM tunicamycin response; reporter increase, % at 12.5 µM; hit rate 0.23% among 360,000;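 active = mean luciferase reporter signal, scaled so untreated is 0 and the glycosylation-blocking control 100, at or above a set limit in every replicate; inconclusive = mean reaches the limit but not every replicate does; inactive = mean below the limit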;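 note: luciferase carries N-glycosylation sites so blocking glycosylation raises the light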
Vif imaging: HIV Vif self-association inhibitors, primary screen, imaging, HEK293T, single point. inhibition, % at 7.49 µM. HEK293T cells, Vif self-association by quenched fluorescence, 24 h. hit rate 0.35% among 340,000. AID 602346, 2012; in the data active = inhibition above about 50%, passing the limit was not always enough; inconclusive = no clear call, values can overlap the other calls; inactive = below about 31%
MITF TRPM1 HTS: activators of MITF-driven TRPM1 promoter reporter, primary screen, cell-based, SK-MEL-5, luciferase, single point. SK-MEL-5 TRPM1-promoter luciferase, 24 h; % of positive control, neutral wells = 0. AID 588334, 2011. hit rate 0.75% among 300,000. activation, % at 12.5 µM;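 active = mean activation of at least 80% with every replicate also reaching 80%; inconclusive = mean reaches 80% but some replicate falls short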
A number is an active result; 0 = inactive; ? = inconclusive; - = no result given.

SMILES | esBAF inh | Wnt bcat act | PvdQ acylase | Glyco luc inh | Vif imaging | MITF TRPM1 HTS
CC(CC(=O)c1cccs1)CC(=O)c1cccs1 | 70.0 | 0 | 0 | 0 | 0 | 0
Cc1c(Cl)ccc2sc(NC(=O)C3CC3)nc12 | 53 | 0 | 0 | 0 | 0 | -
COc1ccc(OCC2CNC(=O)O2)cc1 (stereo unspecified) | - | - | 0 | 0 | 0 | 0
CO[C@H]1CN(C)C(=O)c2ccc(NC(C)=O)cc2OC[C@@H](C)N(Cc2ccncc2)C[C@H]1C | 0 | - | - | - | - | -
Cc1cc(C)c(C(CC(=O)c2cccs2)C(C#N)C#N)c(C)c1 (stereo unspecified) | - | 49.2 | 0 | 0 | 0 | 0
Cc1cccc(NC(=O)CNC(=O)CSc2ncccn2)c1C | 0 | 0 | 0 | 0 | 0 | 0
COC(=O)C(Cc1c[nH]c2ccccc12)NC(=O)c1ccc2nc[nH]c2c1 (stereo unspecified) | 77 | 36 | 0 | 0 | 0 | 0
C[C@H]1CN([C@@H](C)CO)C(=O)Cc2cc(NS(C)(=O)=O)ccc2O[C@@H]1CN(C)C(=O)NC1CCCCC1 | 0 | - | - | - | - | -
Cc1nc2nc(-c3cccs3)cn2nc1C | - | 47 | 0 | 0 | 0 | -
Cc1ccc2nc3c(cc(C(N)=S)c(=N)n3CCCOC(C)C)c(=O)n2c1 | 0 | 0 | 0 | 36.8 | 0 | 0
COc1nc(C)nc2c1sc1nc3c(cc12)COC(C)(C)C3 | 0 | - | 0 | 0 | 0 | ?
Cc1cc(C)c2oc(-c3cccc(N)c3)nc2c1 | 55 | 0 | 0 | 0 | 0 | -
Cc1ccccc1-c1nnc(-c2ccccc2)o1 | 43 | - | 0 | 0 | 0 | 0
COc1cc(C)ccc1OCCCOc1ccccc1Br | 52 | 0 | 0 | 0 | 0 | 0
O=C(Nc1ncccc1O)c1cc2ccccc2o1 | 0 | 55 | 0 | 0 | 0 | 0
O=[N+]([O-])c1cccc(-c2nnn(C34CC5CC(CC(C5)C3)C4)n2)c1 | 50 | - | 0 | 0 | 0 | 0
O=c1[nH]c(=O)n([C@H]2C[C@H](O)[C@@H](CO)O2)cc1F | 0 | 0 | 0 | 0 | 0 | 0
Cc1nnc2ccc(-c3ccc(NS(=O)(=O)c4ccccc4F)cc3)nn12 | - | 0 | 0 | 0 | 0 | 0
CCOC(=O)N/N=C\C=C\c1ccco1 | - | 0 | 0 | 0 | 0 | 0
Cc1ccc(SCc2nn(C)c(Cl)c2C=O)cc1 | 42.4 | 0 | 0 | 0 | 0 | 0
COc1cc(/C=C2\Oc3cc(O)ccc3C2=O)ccc1O | 46 | 0 | 0 | 0 | ? | 0
C[C@@H]1CN([C@H](C)CO)C(=O)c2cc(-c3ccc(F)cc3)cnc2O[C@@H]1CN(C)C(=O)c1ccc(F)cc1 | 0 | - | - | - | - | -
CC(=O)Nc1cccc(NC(=O)CCCC(=O)O)c1 | 0 | 40 | 0 | 0 | 0 | 0
O=C(OCC(=O)c1cccs1)c1ccccc1 | 47.4 | 0 | 0 | 0 | 0 | 0
CN(C)C(=O)c1cccc(-c2ccc3c(c2)[C@H]2[C@H](CCN2Cc2ccccc2F)[C@@H](CO)N3)c1 | 0 | - | - | - | - | -
SMILES | esBAF inh | Wnt bcat act | PvdQ acylase | Glyco luc inh | Vif imaging | MITF TRPM1 HTS
COc1cccc2cc(-c3n[nH]c(=S)n3C)oc12 | - | 0 | 0 | 0 | 0 | 0
Cc1c(C(=S)Nc2ccccc2)cnn1-c1ccccc1 | - | ? | 0 | 0 | 0 | 96
Cc1cc(COc2ccccc2)oc1C(=O)O | 50.9 | 0 | 0 | 0 | ? | -
C[C@H](CO)N1C[C@H](C)[C@H](CN(C)Cc2ccccc2)Oc2ccc(NC(=O)CCCN(C)C)cc2C1=O | 0 | - | - | - | - | -
Cc1ccc2c(c1)COc1c3ccc(C(=O)N4CCOCC4)cc3nn1-2 | 56.5 | 42.8 | 0 | 0 | 0 | ?
CN(C)c1ccc(C(C#N)c2ccccc2)nn1 (stereo unspecified) | 0 | 0 | 0 | 0 | 0 | 0
Brc1ccc(COc2cccc3cccnc23)cc1 | 71.0 | 0 | - | 0 | 0 | -
CN1[C@@H]2Cn3c(cccc3=O)[C@H]1[C@@H](C(=O)NCC1CCCCC1)[C@@H]2CO | 0 | - | - | - | - | -
